Paper PMC7862700, “An all-to-all approach to the identification of sequence-specific readers for epigenetic DNA modifications on cytosine”

What was measured:
Test in all cases: DAPPL (digital affinity profiling via proximity ligation, sequencing); 10 mM Tris-HCl pH 7.5, 50 mM NaCl, 1 mM DTT, 4% glycerol, room temperature, 30 min; GST-TFs on glutathione beads, 16-mer random dsDNA library, 0.1% formaldehyde crosslink after washing; high values mean tight binding
[1] = target: T1, FLI1 (Homo sapiens, UniProt Q01543 1-452); conditions: protein: recombinant; tags: N-terminal GST; dsDNA, one strand shown
T1 sequence: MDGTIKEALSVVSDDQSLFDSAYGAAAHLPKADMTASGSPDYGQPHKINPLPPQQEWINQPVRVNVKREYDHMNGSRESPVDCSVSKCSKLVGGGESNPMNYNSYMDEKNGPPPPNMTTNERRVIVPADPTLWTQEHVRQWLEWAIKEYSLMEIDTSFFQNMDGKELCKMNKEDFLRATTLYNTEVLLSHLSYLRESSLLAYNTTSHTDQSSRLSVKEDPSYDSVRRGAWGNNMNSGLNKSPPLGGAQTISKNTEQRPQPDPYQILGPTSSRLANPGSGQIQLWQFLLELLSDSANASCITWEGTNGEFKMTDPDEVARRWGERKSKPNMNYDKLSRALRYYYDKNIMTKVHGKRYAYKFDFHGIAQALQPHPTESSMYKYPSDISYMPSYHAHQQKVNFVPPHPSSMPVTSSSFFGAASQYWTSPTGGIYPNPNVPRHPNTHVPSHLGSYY
How it was run: (§1)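 A tag-only sample was pooled with DNA-barcoded human transcription factors that had been expressed in yeast as GST fusions and captured on glutathione beads. The pools were incubated for 30 min at room temperature with 200 nmole of a random double-stranded 16-mer DNA library in Tris/NaCl/DTT/glycerol buffer, then washed, crosslinked with 0.1% formaldehyde, proximity-ligated (BsaI/T4 ligase, 1 h, 37 °C), PCR-amplified and sequenced on an Illumina NextSeq500. Binding signal is each hexamer's read frequency for a factor divided by its frequency for the tag-only sample.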

[2] = target: ELF1 (Homo sapiens, UniProt P32519 1-619); conditions: protein: recombinant; tags: N-terminal GST; dsDNA, one strand shown
How it was run: as §1

[3] = target: T2, EHF (Homo sapiens, UniProt Q9NZC4 1-300); conditions: protein: recombinant; tags: N-terminal GST; dsDNA, one strand shown
T2 sequence: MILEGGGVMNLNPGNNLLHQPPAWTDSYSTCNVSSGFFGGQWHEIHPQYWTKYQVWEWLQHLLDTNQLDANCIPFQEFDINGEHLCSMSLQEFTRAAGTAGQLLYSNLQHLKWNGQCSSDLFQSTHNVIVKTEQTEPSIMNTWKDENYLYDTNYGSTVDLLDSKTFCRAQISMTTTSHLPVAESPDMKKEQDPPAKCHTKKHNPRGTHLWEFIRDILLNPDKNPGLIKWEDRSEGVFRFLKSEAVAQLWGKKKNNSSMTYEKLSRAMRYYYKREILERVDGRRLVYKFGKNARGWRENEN
How it was run: as §1

[4] = target: SPIB (Homo sapiens, UniProt Q01892 1-262); conditions: protein: recombinant; tags: N-terminal GST; dsDNA, one strand shown
How it was run: as §1

[5] = target: T3, ELK3 (Homo sapiens, UniProt P41970 1-407); conditions: protein: recombinant; tags: N-terminal GST; dsDNA, one strand shown
T3 sequence: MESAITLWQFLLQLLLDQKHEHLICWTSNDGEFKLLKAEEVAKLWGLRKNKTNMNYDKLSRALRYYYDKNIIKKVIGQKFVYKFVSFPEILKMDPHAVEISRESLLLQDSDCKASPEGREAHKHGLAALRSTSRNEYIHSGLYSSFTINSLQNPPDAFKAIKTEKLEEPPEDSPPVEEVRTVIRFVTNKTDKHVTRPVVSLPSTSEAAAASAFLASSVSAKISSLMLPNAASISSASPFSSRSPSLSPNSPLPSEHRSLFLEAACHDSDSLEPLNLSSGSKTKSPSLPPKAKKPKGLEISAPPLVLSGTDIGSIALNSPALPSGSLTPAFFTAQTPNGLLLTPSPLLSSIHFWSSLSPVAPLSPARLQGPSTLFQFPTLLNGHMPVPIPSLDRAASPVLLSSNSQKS
How it was run: as §1

[6] = target: ETV5 (Homo sapiens, UniProt P41161 1-510); conditions: protein: recombinant; tags: N-terminal GST; dsDNA, one strand shown
How it was run: as §1

[7] = target: HSF1 (Homo sapiens, UniProt Q00613 1-529); conditions: protein: recombinant; tags: N-terminal GST; chain copies: 3; dsDNA, one strand shown
How it was run: as §1

[8] = target: T4, SPIC (Homo sapiens, UniProt Q8N5J4 1-248); conditions: protein: recombinant; tags: N-terminal GST; dsDNA, one strand shown
T4 sequence: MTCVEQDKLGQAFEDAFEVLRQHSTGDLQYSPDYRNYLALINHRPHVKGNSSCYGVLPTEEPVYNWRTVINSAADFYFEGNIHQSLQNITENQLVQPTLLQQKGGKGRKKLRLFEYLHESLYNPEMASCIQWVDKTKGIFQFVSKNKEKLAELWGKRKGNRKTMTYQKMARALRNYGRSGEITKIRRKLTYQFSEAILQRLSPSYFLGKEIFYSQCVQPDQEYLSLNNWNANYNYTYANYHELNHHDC
How it was run: as §1

[9] = target: T5, ELK4 (Homo sapiens, UniProt P28324-2 1-405); conditions: protein: recombinant; tags: N-terminal GST; dsDNA, one strand shown
T5 sequence: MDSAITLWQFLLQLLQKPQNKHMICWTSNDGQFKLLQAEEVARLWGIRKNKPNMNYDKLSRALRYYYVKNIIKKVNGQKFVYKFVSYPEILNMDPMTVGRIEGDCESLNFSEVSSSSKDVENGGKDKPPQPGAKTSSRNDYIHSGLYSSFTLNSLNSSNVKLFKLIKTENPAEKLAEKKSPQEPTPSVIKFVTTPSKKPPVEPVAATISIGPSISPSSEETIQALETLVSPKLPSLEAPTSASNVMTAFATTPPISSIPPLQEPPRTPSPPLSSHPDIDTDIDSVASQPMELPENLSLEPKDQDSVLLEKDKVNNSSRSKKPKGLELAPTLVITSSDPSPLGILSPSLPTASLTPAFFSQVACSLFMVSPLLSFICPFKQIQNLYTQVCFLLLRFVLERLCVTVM
How it was run: as §1

[10] = target: CRX (Homo sapiens, UniProt O43186 1-299); conditions: protein: recombinant; tags: N-terminal GST; dsDNA, one strand shown
How it was run: as §1

[11] = target: ETV1 (Homo sapiens, UniProt P50549 1-477); conditions: protein: recombinant; tags: N-terminal GST; dsDNA, one strand shown
How it was run: as §1

[12] = target: T6, ELK1 (Homo sapiens, UniProt P19419 1-428); conditions: protein: recombinant; tags: N-terminal GST; dsDNA, one strand shown
T6 sequence: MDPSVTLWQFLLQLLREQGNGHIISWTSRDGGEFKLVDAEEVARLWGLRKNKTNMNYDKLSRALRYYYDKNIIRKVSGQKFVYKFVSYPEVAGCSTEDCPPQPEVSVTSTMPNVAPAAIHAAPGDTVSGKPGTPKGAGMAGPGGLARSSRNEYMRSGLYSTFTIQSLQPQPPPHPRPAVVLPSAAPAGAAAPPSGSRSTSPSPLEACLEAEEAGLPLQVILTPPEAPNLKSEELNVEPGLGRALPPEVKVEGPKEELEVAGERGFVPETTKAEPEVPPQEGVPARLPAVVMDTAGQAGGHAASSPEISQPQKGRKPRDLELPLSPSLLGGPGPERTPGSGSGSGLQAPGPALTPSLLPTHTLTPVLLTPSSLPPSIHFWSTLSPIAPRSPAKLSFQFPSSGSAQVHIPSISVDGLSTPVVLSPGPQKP
How it was run: as §1

[13] = target: T7, GABPA (Homo sapiens, UniProt Q06546 1-454); conditions: protein: recombinant; tags: N-terminal GST; dsDNA, one strand shown
T7 sequence: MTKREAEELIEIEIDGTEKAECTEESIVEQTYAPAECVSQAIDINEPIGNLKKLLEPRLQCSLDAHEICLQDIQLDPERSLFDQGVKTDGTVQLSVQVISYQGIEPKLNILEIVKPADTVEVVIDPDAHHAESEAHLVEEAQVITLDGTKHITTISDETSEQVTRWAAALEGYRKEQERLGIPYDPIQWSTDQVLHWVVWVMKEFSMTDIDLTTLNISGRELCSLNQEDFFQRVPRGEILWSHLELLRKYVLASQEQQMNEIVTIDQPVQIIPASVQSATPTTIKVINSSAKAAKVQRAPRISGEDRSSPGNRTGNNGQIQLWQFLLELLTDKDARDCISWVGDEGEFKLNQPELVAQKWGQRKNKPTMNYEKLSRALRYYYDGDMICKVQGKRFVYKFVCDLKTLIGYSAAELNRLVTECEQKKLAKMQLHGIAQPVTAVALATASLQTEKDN
How it was run: as §1

[14] = target: T8, ERG (Homo sapiens, UniProt P11308 1-479); conditions: protein: recombinant; tags: N-terminal GST; dsDNA, one strand shown
T8 sequence: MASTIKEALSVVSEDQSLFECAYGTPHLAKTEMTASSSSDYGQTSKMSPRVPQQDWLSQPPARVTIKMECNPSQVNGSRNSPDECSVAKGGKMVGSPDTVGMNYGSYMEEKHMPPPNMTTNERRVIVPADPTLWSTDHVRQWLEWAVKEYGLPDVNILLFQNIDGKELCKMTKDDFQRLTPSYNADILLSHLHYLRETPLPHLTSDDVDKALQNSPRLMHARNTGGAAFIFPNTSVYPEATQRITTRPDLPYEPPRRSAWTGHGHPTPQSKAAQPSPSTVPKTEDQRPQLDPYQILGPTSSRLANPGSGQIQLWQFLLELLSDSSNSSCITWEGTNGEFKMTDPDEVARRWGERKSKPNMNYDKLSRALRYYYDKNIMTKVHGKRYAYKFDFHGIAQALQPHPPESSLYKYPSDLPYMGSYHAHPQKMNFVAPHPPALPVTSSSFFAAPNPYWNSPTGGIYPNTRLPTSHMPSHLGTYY
How it was run: as §1

[15] = target: SPI1 (Homo sapiens, UniProt P17947 1-270); conditions: protein: recombinant; tags: N-terminal GST; dsDNA, one strand shown
How it was run: as §1

[16] = target: T9, FEV (Homo sapiens, UniProt Q99581 1-238); conditions: protein: recombinant; tags: N-terminal GST; dsDNA, one strand shown
T9 sequence: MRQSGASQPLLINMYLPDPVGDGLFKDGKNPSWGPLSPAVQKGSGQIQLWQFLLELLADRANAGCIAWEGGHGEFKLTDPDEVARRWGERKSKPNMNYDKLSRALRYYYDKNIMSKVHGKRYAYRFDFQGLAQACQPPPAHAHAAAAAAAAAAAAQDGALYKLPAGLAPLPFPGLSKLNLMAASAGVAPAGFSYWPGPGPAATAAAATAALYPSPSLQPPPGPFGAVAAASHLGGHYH
How it was run: as §1

[17] = target: T10, ELF3 (Homo sapiens, UniProt P78545 1-371); conditions: protein: recombinant; tags: N-terminal GST; dsDNA, one strand shown
T10 sequence: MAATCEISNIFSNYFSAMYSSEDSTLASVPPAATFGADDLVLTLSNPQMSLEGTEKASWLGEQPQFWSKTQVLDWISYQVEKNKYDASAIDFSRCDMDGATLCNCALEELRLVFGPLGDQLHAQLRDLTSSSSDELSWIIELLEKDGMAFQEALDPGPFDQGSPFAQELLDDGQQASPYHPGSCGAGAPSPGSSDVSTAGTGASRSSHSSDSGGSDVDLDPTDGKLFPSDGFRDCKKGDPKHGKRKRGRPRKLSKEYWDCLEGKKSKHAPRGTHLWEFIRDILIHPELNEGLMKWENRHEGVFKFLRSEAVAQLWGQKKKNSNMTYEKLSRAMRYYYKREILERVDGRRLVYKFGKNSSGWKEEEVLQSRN
How it was run: as §1

SPIB, sequence (Q01892 whole entry): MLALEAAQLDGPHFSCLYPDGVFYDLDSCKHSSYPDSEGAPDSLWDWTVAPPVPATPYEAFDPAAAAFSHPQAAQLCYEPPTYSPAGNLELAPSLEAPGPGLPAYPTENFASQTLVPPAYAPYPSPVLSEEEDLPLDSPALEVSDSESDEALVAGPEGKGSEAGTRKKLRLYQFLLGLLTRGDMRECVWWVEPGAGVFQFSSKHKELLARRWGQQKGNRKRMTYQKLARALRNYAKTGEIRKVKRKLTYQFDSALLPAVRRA
ETV5, sequence (P41161 whole entry): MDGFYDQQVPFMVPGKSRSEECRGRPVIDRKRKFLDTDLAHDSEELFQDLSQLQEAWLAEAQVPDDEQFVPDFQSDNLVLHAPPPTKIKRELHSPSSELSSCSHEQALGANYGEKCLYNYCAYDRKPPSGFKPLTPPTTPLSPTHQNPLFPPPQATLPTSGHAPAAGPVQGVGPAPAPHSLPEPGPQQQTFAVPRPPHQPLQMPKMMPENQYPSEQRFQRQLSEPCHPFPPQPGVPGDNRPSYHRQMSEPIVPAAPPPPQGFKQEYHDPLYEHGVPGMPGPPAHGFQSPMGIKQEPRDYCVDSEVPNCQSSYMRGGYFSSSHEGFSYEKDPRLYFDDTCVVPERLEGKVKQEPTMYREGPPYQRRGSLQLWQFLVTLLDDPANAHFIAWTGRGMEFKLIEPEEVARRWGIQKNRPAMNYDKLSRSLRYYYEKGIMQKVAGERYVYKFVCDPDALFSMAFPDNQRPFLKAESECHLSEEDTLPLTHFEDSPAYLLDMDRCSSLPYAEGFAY
CRX, sequence (O43186 whole entry): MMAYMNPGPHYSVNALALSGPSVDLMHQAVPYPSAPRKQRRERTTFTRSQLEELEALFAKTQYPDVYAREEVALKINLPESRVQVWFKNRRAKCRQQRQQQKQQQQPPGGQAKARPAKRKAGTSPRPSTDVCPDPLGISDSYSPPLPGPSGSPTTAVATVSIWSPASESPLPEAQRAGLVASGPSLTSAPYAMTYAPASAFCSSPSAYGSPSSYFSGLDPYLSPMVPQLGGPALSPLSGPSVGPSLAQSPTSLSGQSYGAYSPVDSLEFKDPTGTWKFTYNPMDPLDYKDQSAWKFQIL
HSF1, sequence (Q00613 whole entry): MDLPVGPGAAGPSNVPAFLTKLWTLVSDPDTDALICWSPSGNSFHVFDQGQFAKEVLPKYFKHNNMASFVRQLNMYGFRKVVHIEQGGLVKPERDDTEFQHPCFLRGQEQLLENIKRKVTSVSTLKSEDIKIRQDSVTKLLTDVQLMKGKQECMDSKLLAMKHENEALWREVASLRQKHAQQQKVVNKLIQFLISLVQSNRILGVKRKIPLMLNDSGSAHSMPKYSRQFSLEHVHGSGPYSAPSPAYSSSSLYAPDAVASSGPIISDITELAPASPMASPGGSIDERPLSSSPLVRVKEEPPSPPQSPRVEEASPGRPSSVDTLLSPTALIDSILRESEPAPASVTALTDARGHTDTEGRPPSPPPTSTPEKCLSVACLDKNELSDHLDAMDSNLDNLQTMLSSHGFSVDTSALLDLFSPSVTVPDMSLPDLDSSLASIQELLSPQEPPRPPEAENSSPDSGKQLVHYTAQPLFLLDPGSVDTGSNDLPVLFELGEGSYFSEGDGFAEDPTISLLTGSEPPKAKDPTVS
ETV1, sequence (P50549 whole entry): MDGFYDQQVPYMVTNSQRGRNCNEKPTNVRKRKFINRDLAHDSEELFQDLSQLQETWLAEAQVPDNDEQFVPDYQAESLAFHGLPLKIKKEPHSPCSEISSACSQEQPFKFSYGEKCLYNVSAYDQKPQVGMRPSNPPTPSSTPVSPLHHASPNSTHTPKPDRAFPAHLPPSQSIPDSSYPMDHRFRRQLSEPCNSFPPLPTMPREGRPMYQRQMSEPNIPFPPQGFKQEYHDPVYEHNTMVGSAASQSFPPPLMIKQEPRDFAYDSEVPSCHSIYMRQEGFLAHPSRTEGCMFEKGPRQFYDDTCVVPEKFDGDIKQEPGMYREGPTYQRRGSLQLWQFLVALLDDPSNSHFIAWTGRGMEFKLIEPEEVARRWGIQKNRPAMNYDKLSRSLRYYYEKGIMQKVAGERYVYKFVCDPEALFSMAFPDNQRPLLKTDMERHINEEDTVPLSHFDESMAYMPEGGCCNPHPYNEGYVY
ELF1, sequence (P32519 whole entry): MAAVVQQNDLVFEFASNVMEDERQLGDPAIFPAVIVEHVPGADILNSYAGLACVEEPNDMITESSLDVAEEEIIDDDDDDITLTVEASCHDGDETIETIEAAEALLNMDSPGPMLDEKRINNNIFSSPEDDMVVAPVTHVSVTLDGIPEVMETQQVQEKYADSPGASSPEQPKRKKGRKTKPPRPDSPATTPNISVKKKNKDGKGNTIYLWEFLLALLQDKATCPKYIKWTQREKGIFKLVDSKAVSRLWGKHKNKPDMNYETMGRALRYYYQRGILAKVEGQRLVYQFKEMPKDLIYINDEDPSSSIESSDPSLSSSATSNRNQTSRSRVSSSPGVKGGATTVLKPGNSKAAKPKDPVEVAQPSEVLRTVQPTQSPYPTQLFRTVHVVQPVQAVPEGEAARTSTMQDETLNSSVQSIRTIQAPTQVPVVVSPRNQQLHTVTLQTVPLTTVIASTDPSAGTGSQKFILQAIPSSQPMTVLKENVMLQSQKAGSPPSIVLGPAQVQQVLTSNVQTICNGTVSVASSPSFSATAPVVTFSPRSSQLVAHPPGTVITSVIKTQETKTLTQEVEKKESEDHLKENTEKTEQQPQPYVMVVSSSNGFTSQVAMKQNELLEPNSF

Row | Sequence | binding signal [1] | binding signal [2] | binding signal [3] | binding signal [4] | binding signal [5] | binding signal [6] | binding signal [7] | binding signal [8] | binding signal [9] | binding signal [10] | binding signal [11] | binding signal [12] | binding signal [13] | binding signal [14] | binding signal [15] | binding signal [16] | binding signal [17]
1 | TCATCG | 1.12 fold enrichment (6-mer frequency, TF over GST control) | 1.01 fold enrichment (6-mer frequency, TF over GST control) | 1.05 fold enrichment (6-mer frequency, TF over GST control) | 1.13 fold enrichment (6-mer frequency, TF over GST control) | 1.02 fold enrichment (6-mer frequency, TF over GST control) | 1 fold enrichment (6-mer frequency, TF over GST control) | 1.12 fold enrichment (6-mer frequency, TF over GST control) | 1.05 fold enrichment (6-mer frequency, TF over GST control) | 1.05 fold enrichment (6-mer frequency, TF over GST control) | 1.05 fold enrichment (6-mer frequency, TF over GST control) | 1.03 fold enrichment (6-mer frequency, TF over GST control) | – | – | – | – | – | –
2 | TGTTCG | 1.19 fold enrichment (6-mer frequency, TF over GST control) | – | 1.2 fold enrichment (6-mer frequency, TF over GST control) | 1.09 fold enrichment (6-mer frequency, TF over GST control) | 1.03 fold enrichment (6-mer frequency, TF over GST control) | 1.06 fold enrichment (6-mer frequency, TF over GST control) | 1.6 fold enrichment (6-mer frequency, TF over GST control) | 1.15 fold enrichment (6-mer frequency, TF over GST control) | 1.01 fold enrichment (6-mer frequency, TF over GST control) | 1.06 fold enrichment (6-mer frequency, TF over GST control) | 1.05 fold enrichment (6-mer frequency, TF over GST control) | 1.1 fold enrichment (6-mer frequency, TF over GST control) | 1.07 fold enrichment (6-mer frequency, TF over GST control) | 1.04 fold enrichment (6-mer frequency, TF over GST control) | 1.06 fold enrichment (6-mer frequency, TF over GST control) | 1.01 fold enrichment (6-mer frequency, TF over GST control) | 1.17 fold enrichment (6-mer frequency, TF over GST control)
